# About 960 (1.5%) of roughly 66,000 compounds showed an effect of 50% or more. This excerpt belongs to a sample that is enriched for strong results.
# Tested on: Trypanosoma brucei
# Test: Trypanosoma brucei 72 hour study
# Assay type: functional, organism-based
# Set-up: scale not given: in the data most compounds retested in dose-response had high values
structure (smiles),measurement,setting,value
CC(=O)N1CCC[C@@H](NCc2c[nH]c3ccccc23)[C@@H]1c1ccc(C)s1.Cl,Percent Effect,"30.3 µM, […]",-17.97%
O=C(O)C(F)(F)F.O=C(O)C(F)(F)F.O=C(O)C(F)(F)F.O=C(O)c1c(-c2cncnc2)ncc2c1CCN(Cc1cccnc1)C2,Percent Effect,"30.3 µM, […]",-22.43%
CC(NC(=O)Nc1nccs1)C(=O)NC1CCCC1 (stereo not given),Percent Effect,"30 µM, 30.03 µM",-0.2762%
CNc1ncc2c(n1)CN(C1CCCC1)C2=O,Percent Effect,"30.3 µM, […]",-26.22%
CCc1nnsc1C(=O)N1CCCC(n2ccnc2C(C)C)C1 (stereo not given),Percent Effect,"30.3 µM, […]",-10.58%
CC[C@H](C)[C@H](N)C(=O)N1CC(=O)c2sc(NC3CCCCC3)nc2C1,Percent Effect,"30.3 µM, […]",89.66%
CN1CCN(C(=O)C2CCN(c3cccnn3)CC2)CC1,Percent Effect,"30.3 µM, […]",-20.3%
FC(F)(F)Oc1ccc(-c2c[nH]c([C@@H]3COCCN3)n2)cc1,Percent Effect,"30 µM, 30.03 µM",62.77%
CCN(CC)S(=O)(=O)c1ccc(CNC(=O)N2CCCCCC2)cc1,Percent Effect,"30 µM, 30.03 µM",27.66%
COc1ccc(C)cc1CN(Cc1ncc(C)o1)C1CCN(C)C1 (stereo not given),Percent Effect,"30 µM, 30.03 µM",-50.91%
CCN1CCC(NC(=O)c2ccc(F)cc2I)CC1,Percent Effect,"30 µM, 30.03 µM",29.33%
O=S(=O)(CCNCc1cc(O)c2cc(F)ccc2n1)N1CCCC1,Percent Effect,"30 µM, 30.03 µM",71.96%
CC1=C(C#N)C(=O)NC(=O)/C1=C\c1c(C)nn(-c2ccccc2)c1O,Percent Effect,"30.3 µM, […]",8.75%
CC(C)Oc1cc(N2C[C@H](C3CC3)[C@@H](N)C2)nc(N)n1,Percent Effect,"30 µM, 30.03 µM",88.99%
O=C(O)C(F)(F)F.c1cnc(NC2COC3(CCN(Cc4nccs4)CC3)C2)cn1 (stereo not given),Percent Effect,"30.3 µM, […]",-510.2%
Cc1ccc(C(=O)N2CCOCC2C(N)=O)c(F)c1 (stereo not given),Percent Effect,"30 µM, 30.03 µM",-8.01%
Cc1ccc(CN2CCC3(CC2)CC(c2cccnc2)C(=O)N3C)o1.O=C(O)C(F)(F)F.O=C(O)C(F)(F)F (stereo not given),Percent Effect,"30.3 µM, […]",-49.66%
C1CCC(CNC2CCCN(Cc3noc(C4CC4)n3)C2)C1 (stereo not given),Percent Effect,"30.3 µM, […]",26.01%
COc1cc(C)c(S(=O)(=O)NCc2cccnc2N(C)C)c(C)c1,Percent Effect,"30.3 µM, […]",6.422%
CC1(C)CC(N(Cc2ccccc2)Cc2c[nH]cn2)CC(C)(C)N1.O=C(O)CC(O)(CC(=O)O)C(=O)O,Percent Effect,"30.3 µM, […]",9.903%
CN(C)CCn1c2c(ccc1=O)CC(NC(=O)NC1CCCC1)CC2.O=C(O)C(F)(F)F (stereo not given),Percent Effect,"30.3 µM, […]",-38.22%
Cc1c(C)n(-c2ccccn2)c2nc3c(c(N)c12)CCCC3,Percent Effect,"30 µM, 30.03 µM",65.81%
CN(c1ccc(CNC(=O)c2ccc(O)nc2)cc1)C1CCCCC1,Percent Effect,"30 µM, 30.03 µM",-19.08%
O=C1N[C@H]2OCCC[C@H]2[C@H](c2ccccc2)N1,Percent Effect,"30 µM, 30.03 µM",-11.46%
C/C(Cl)=C/CNC(=O)[C@H]1CC[C@]2(CC1)CN(C)C(=O)c1ccccc1O2,Percent Effect,"30.3 µM, […]",-12.03%
O=C(O)C(F)(F)F.OCCN1CCOC2(CCCN(c3cccc(F)c3)C2)C1 (stereo not given),Percent Effect,"30 µM, 30.03 µM",21.19%
CC(C)C1CN(c2cccc(C#N)n2)CCCN1Cc1ccc(F)cc1 (stereo not given),Percent Effect,"30.3 µM, […]",99.78%
Cc1cc(CN2CCC(c3nccn3C(C)C)CC2)ccc1F,Percent Effect,"30 µM, 30.03 µM",-24.52%
CCOc1ccc(CC(=O)N2CCN(c3nccn3CC)CC2)cc1.Cl,Percent Effect,"30.3 µM, […]",9.034%
O=C(Cc1cccc(F)c1)N1CCc2ncnc(NC3CC3)c2CC1.O=C(O)C(F)(F)F,Percent Effect,"30.3 µM, […]",-65.72%
O=C(CC1CC1)N1CC[C@H]2[C@@H]1CCC(=O)N2Cc1ccncc1.O=C(O)C(F)(F)F,Percent Effect,"30 µM, 30.03 µM",-15.55%
COc1ccc(OC)c([C@@H]2N[C@H](c3nccs3)Cc3ccsc32)c1,Percent Effect,"30.3 µM, […]",15.15%
COC1COC2(CCN(C(=O)c3ccccc3F)CC2)C1 (stereo not given),Percent Effect,"30.3 µM, […]",-57.28%
CCOCc1ccc(CNC2=NCCCN2)cc1.I,Percent Effect,"30.3 µM, […]",-5.411%
CC(C)CNC(=O)[C@H]1CCS(=O)(=O)[C@@H]2CN(Cc3ccc(F)cc3)C[C@H]12.O=C(O)C(F)(F)F,Percent Effect,"30.3 µM, […]",-43.77%
C[C@@H]1CN(Cc2cccnc2)C[C@]12CCN(CCN1CCCC1)C2=O.O=C(O)C(F)(F)F.O=C(O)C(F)(F)F.O=C(O)C(F)(F)F,Percent Effect,"30.3 µM, […]",-30.87%
Cl.c1cnc2c(c1)cc([C@@H]1CCCO1)n2CCN1CCOCC1,Percent Effect,"30.3 µM, […]",-1.684%
Cc1cccc(N2CCC3(CCCN(C(=O)c4cccnc4)C3)CC2)n1.O=C(O)C(F)(F)F.O=C(O)C(F)(F)F,Percent Effect,"30 µM, 30.03 µM",-24.82%
Cc1cc(C(F)(F)F)nn1CC(C)C(=O)Nc1ccccn1 (stereo not given),Percent Effect,"30.3 µM, […]",13.6%
CS(=O)(=O)NCC1CCCN(C(=O)c2ccc(F)c(F)c2)C1 (stereo not given),Percent Effect,"30.3 µM, […]",-25.29%
CCN(CC)CCn1c(=O)oc2ccccc21.Cl,Percent Effect,"30 µM, 30.03 µM",-24.39%
Br.O=C(CN(C1=NCCCC1)c1ccccc1)c1ccccc1,Percent Effect,"30 µM, 30.03 µM",-30.63%
CC(=O)Nc1cc(C2CC2)nn1-c1nc(C)c(C)c(=O)[nH]1,Percent Effect,"30 µM, 30.03 µM",-12.81%
Cc1ccc(-c2nc(CNS(=O)(=O)N(C)C)[nH]c2-c2ccccn2)cc1,Percent Effect,"30 µM, 30.03 µM",-19.21%
O=C(COCC(F)(F)F)NS(=O)(=O)c1ccc2c(c1)OCCCO2,Percent Effect,"30.3 µM, […]",-2.455%
CSc1ccc(-c2nc(CN3C[C@@H](C)NC[C@@H]3C)c(C)o2)cc1,Percent Effect,"30.3 µM, […]",65.6%
CN(Cc1ccc(N(C)C)cc1)C(=O)CSc1ccc(Br)cc1,Percent Effect,"30.3 µM, […]",12.7%
COc1ccc(CN2CCc3nnc(COCCN(C)C)n3CC2)cc1.O=C(O)C(F)(F)F.O=C(O)C(F)(F)F,Percent Effect,"30.3 µM, […]",-2.661%
O=C(O)C(F)(F)F.O=C1C[C@H]2[C@@H](CCN2C(=O)Cc2cccs2)N1Cc1ccncc1,Percent Effect,"30.3 µM, […]",-0.2658%
CC(C)CCNC(=O)c1csc(NC2CC2)n1,Percent Effect,"30 µM, 30.03 µM",55.59%
CN1CCCC[C@@H]2[C@H]1[C@@H](c1ccccc1)CCN2C(=O)c1ccccc1,Percent Effect,"30.3 µM, […]",97.59%
CCS(=O)(=O)c1ccccc1N1CCC(NC(C)=O)CC1,Percent Effect,"30 µM, 30.03 µM",4.915%
CC1=N[C@@]2(CC[C@@H]3CN(Cc4ccccc4F)C[C@@H]32)C(=O)N1CC1CC1.O=C(O)C(F)(F)F,Percent Effect,"30 µM, 30.03 µM",55.44%
CC(C)CN1CCc2c(CN(C)Cc3ccco3)cncc2C1.Cl.Cl.Cl,Percent Effect,"30.3 µM, […]",-2.843%
NCC(c1ccc(Cl)cc1)N1CCc2sccc2C1 (stereo not given),Percent Effect,"30.3 µM, […]",100.3%
Cc1ncsc1C(=O)N1CC[C@@]2(O)CCN(C(=O)N3CCCC3)C[C@H]2C1,Percent Effect,"30.3 µM, […]",-70.48%
COCCN1CCC(CNC(=O)C2(c3cccc(Cl)c3)CC2)C1 (stereo not given),Percent Effect,"30.3 µM, […]",10.42%
CCOCC1c2c(cnn2CC2CC2)CCN1Cc1nccs1.O=C(O)C(F)(F)F.O=C(O)C(F)(F)F (stereo not given),Percent Effect,"30.3 µM, […]",-3.24%
O=C(O)C(F)(F)F.O=C(O)C(F)(F)F.O=C(c1ccncc1)N1CC2(CCNCC2)c2cc(Cl)ccc21,Percent Effect,"30.3 µM, […]",-51.23%
CCNC(=O)NC[C@H]1COCc2nc3cc(C)ccc3n21,Percent Effect,"30.3 µM, […]",32.27%
Cc1ccc(CN2CCC3(CC2)CC(CC(=O)NC(C)C)CO3)s1.O=C(O)C(F)(F)F (stereo not given),Percent Effect,"30.3 µM, […]",-52.98%
O=C(C1CCOCC1)N1C[C@H]2C[C@H](OCc3ccccc3)C[C@H]2C1,Percent Effect,"30.3 µM, […]",32.35%
CN(C)CCOCC1CN(Cc2ccsc2)Cc2nnn(C)c21.O=C(O)C(F)(F)F.O=C(O)C(F)(F)F (stereo not given),Percent Effect,"30.3 µM, […]",-20.25%
Cc1nccn1C1CCCN(C(=O)c2ccc(N(C)C)nc2)C1 (stereo not given),Percent Effect,"30 µM, 30.03 µM",59.27%
Cc1nc(C)n(C2CCCN(C(=O)c3ccc(O)nc3)C2)n1 (stereo not given),Percent Effect,10 µM,-79.94%
CN(C)c1ccc(C(=O)N2CCCC(n3cccn3)C2)cn1 (stereo not given),Percent Effect,"30.3 µM, […]",-20.71%
Cc1cc(C)n(C2CCCN(C(=O)c3ccc(NC4CC4)nc3)C2)n1 (stereo not given),Percent Effect,"30 µM, 30.03 µM",3.181%
Cc1nccn1C1CCCN(C(=O)c2ccc(N(C)C)nn2)C1 (stereo not given),Percent Effect,"30.3 µM, […]",-14.31%
Cc1nc(C)n(C2CCCN(C(=O)c3ccc(NC4CC4)nc3)C2)n1 (stereo not given),Percent Effect,"30 µM, 30.03 µM",56.19%
c1cc(-c2cscn2)cc(N2CCC(NCCc3cccs3)CC2)c1,Percent Effect,"30.3 µM, […]",64.97%
CN(C)CCCN(C)C1CCN(c2cccc(-c3cscn3)c2)CC1,Percent Effect,"30.3 µM, […]",17.15%
CN(Cc1nccs1)C1CCN(c2cccc(-c3cscn3)c2)CC1,Percent Effect,"30.3 µM, […]",-33.72%
CC(C)CC(C)NC1CCN(c2cccc(-c3cscn3)c2)CC1 (stereo not given),Percent Effect,"30 µM, 30.03 µM",-3.57%
c1ccc(-c2cccc(N3CCC(NCCc4cscn4)CC3)c2)cc1,Percent Effect,"30.3 µM, […]",99.95%
O=C1CCCN1c1cccc(N2CCC(NCCc3cscn3)CC2)c1,Percent Effect,"30.3 µM, […]",6.374%
CC1(c2ccc(Br)cc2)CC(=O)N(CC(N)=O)C1=O (stereo not given),Percent Effect,"30.3 µM, […]",-17.28%
Cn1cc(C(=O)CC2CCCN2C(=O)c2cccc3ncccc23)cn1 (stereo not given),Percent Effect,"30.3 µM, […]",-17.51%
Cc1ccc(C(=O)NCCC2CN(C3CCCC3)CCO2)c(C)c1 (stereo not given),Percent Effect,"30 µM, 30.03 µM",0.3212%
O=C(c1cc2c(Cl)cccc2[nH]1)N1CCN(CCc2ccccn2)CC1,Percent Effect,"30 µM, 30.03 µM",6.57%
CCOC(=O)c1ccc(S(=O)(=O)NCc2cccnc2N(C)C)cc1,Percent Effect,10 µM,-42.9%
Cc1ccc(CCC(=O)N(C)CCN2CCOCC2)c(C)c1,Percent Effect,"30 µM, 30.03 µM",15.97%
CCOc1ccc(CN2CCN(C(=O)c3cc(C4CC4)[nH]n3)CC2)cc1,Percent Effect,"30.3 µM, […]",-13.15%
same,Percent Effect,"10 mM, 10 mM as filed; unlikely as a test dose",-41.12%
CC(=O)Nc1ccc(CN2CCCC(c3cc4ncccc4[nH]3)C2)cc1 (stereo not given),Percent Effect,"30.3 µM, […]",8.67%
Fc1ccc(CN2CCCC(c3cc4ncccc4[nH]3)C2)cc1 (stereo not given),Percent Effect,"30.3 µM, […]",55.67%
Cl.Cn1nc(C2CCCN(Cc3ccc(F)cc3)C2)c2nccnc21 (stereo not given),Percent Effect,"30.3 µM, […]",4.536%
CCOc1nnc(CN2CCCC(c3nc4ccccc4[nH]3)C2)s1 (stereo not given),Percent Effect,"30 µM, 30.03 µM",-9.691%
CCOc1ccc(CN2CCCC(c3cc4ncccc4[nH]3)C2)cc1 (stereo not given),Percent Effect,"30.3 µM, […]",100.2%
O=S(=O)(C1CC1)N1Cc2nccn2CC(Cn2cncn2)C1 (stereo not given),Percent Effect,"30.3 µM, […]",-41.46%
CC1c2ncc(CN3CCN(C)CC3)n2CCN1Cc1ccc(F)cc1.O=C(O)C(F)(F)F.O=C(O)C(F)(F)F.O=C(O)C(F)(F)F (stereo not given),Percent Effect,"30.3 µM, […]",-44.2%
CN(Cc1ccco1)[C@@H]1CN(C(=O)c2cnccn2)C[C@@H]2CCCO[C@@H]21.O=C(O)C(F)(F)F,Percent Effect,"30 µM, 30.03 µM",-17.24%
COc1cc(N2CCC3(CCN(Cc4csc(C)n4)C3=O)C2)ncn1.O=C(O)C(F)(F)F (stereo not given),Percent Effect,"30.3 µM, […]",-84.03%
COCC1COCCC12CCN(S(=O)(=O)c1cccnc1)CC2.O=C(O)C(F)(F)F (stereo not given),Percent Effect,"30.3 µM, […]",-13.71%
O=C(COc1ccc2c(c1)CCC2)NS(=O)(=O)c1cccnc1,Percent Effect,10 µM,-70.49%
Cc1ccc(N2CC[C@@H]3[C@@H]2CCN3C(=O)Cc2ccccc2)nn1.O=C(O)C(F)(F)F,Percent Effect,"30.3 µM, […]",-46.46%

# Reference: ChEMBL document CHEMBL3988442, “University of Dundee, Small-Polar-MMV Screening Library” (2021)
